Screens: PubChem BioAssay, National Center for Advancing Translational Sciences (NCATS)
HCV inhibitor: inhibitors of hepatitis C virus infection. Huh7.5.1 HCVcc-Cre infection, luciferase reporter, 44 h. Potency, µM (series often up to 41.8 µM), for the others: top-dose activity change, negative = inhibition, usual class: inhibitors. 340,000 tested, 3.4% active; active = well fitted inhibition curve with a large enough effect; inconclusive = small, poorly fitted or top-dose-only effect, or another doubt; inactive = no such curve, though single readings can be large or run the other way; also: potency is read from the fitted curve at half-maximal effect
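Reporter virus HCVcc-Cre (~0.5 moi) infects cells exposed to compound; seeding density 1,000 cells/well with 4 h settling beforehand. Luminescence, 15 sec read, taken 44 h post-infection following a 15 min RT substrate incubation.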
MARV entry inh: blocks Marburg virus binding to or entry into cells; 300,000 tested, 1.8% active; Marburg virus pseudotyped entry inhibition, cell reporter; Potency, µM (titrated, usually from 37.8 µM), inactives show at the top dose activity change, negative = inhibition, actives largely listed as inhibitors; calls by dose curve; tested in HEK293 cells; also: potency is read from the fitted curve at half-maximal effect
HCMV antiviral: inhibitors of human cytomegalovirus | HFF cells, HCMV-luciferase reporter, 72 h; hits give low values | AID 1259415 | 410,000 tested, 4.5% active | activity change, negative = inhibition, % at 57.5 µM; in the data active = activity change below about -60%; inconclusive = no clear call, values can overlap the other calls; inactive = above about -39%
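Steps: HFFs plated, 16 h 37C; compounds added; HCMV-luciferase added to MOI 1 PFU/cell; 72 h 37C; OneGlo reagent, 5 min room temperature; luminescence read, normalized to controls.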
Lassa entry inh: blocks Lassa virus binding to or entry into cells; AID 540256; Potency, µM (highest dose often 37.9 µM), for the others: at the highest dose activity change, negative = inhibition, hits mostly inhibitors; Lassa virus pseudotype entry inhibition, cell reporter; 300,000 tested, 1.2% active; calls by dose curve; tested in HEK293 cells; also: potency is read from the fitted curve at half-maximal effect; nearly all actives have a fitted effect of over 50% in size
FMDV antiviral: foot and mouth disease virus antiviral activity; FMDV antiviral cell-based qHTS; Potency, µM (titrated, usually from 57.9 µM), for inactives: at the top dose activity change, negative = inhibition, most hits filed as inhibitors; 410,000 tested, 1.2% active; calls by dose curve; tested in HEK293T cells; also: read-out not given here; potency is read from the fitted curve at half-maximal effect; nearly all actives have a fitted effect of over 45% in size
An asterisk follows results filed as active; ? = inconclusive; . = no result given; ! = not active in a repeat; [ ] = another dose, or the depositor's remark. Compounds with a hit are over-represented: about 7.9% of the library has one in this group of screens. % is scaled to controls: 0 for no effect and ±100 for the full control effect.

SMILES	HCV inhibitor	MARV entry inh	HCMV antiviral	Lassa entry inh	FMDV antiviral
CC(C)CCN(C(=S)Nc1cccc(F)c1)C1CCN(C(C)C)CC1	11µM*	?	-32	?	-21%
COc1ccc(Cc2nnc(SCC(=O)c3ccc4c(c3)NC(=O)CO4)o2)cc1	-10%	1%	-24	4%	-8%
O=C(Nc1ccc(NC(=O)c2sc3ccccc3c2Cl)cc1)c1ccco1	?	?	-76*	1%	?
O=c1[nH]c2cc3c(cc2cc1C(c1nnnn1C1CCCC1)N1CCSCC1)OCCO3 (stereo not drawn)	16%	?	-79*	1%	6%
O=C(Nc1ccc(Br)cc1)c1ccco1	4%	?	?	3%	16%
COC(=O)N[C@H](c1ccccc1)C(C(=O)OC)C(=O)OC	.	28%[14.2 µM]	.	.	.
COc1ccc(S(=O)(=O)N(CC(=O)Nc2cc(Cl)ccc2C)Cc2ccccc2)cc1OC	.	.	-6	?	-11%
Cc1ccc(-c2nnc(C3CCN(S(=O)(=O)c4ccc(C)c(C)c4)CC3)o2)cc1	.	-1%[46.1 µM]	?	9%[46.1 µM]	-5%
O=C1CCCc2cc(S(=O)(=O)NCC3CCC(C(=O)Nc4ccc(Cl)cc4)CC3)ccc2N1 (stereo not drawn)	.	.	-29	?	-17%
COCCNC(=O)CN1CCC(NC(=O)Nc2ccc(C(F)(F)F)cc2)CC1	11µM*!	19%	48	17%	7%
C=CCCC(=O)Nc1nc(C)c(-c2csc(Nc3cccc(OC)c3)n2)s1	6.3µM*	.	11	.	-22%
Cc1[nH]n(-c2ccc(Br)cc2)c(=O)c1/C=N/NC(=O)c1ccccc1	?	.	-98*	.	-5%
CC(C)N(C(=O)c1nn(C)c2c1CSc1ccccc1-2)C1CCCCC1	?	.	-33	.	-14%
CCOC(=O)C1CCCN(C(=O)c2cccc(S(=O)(=O)NCc3ccccc3)c2)C1 (stereo not drawn)	.	.	9	.	5%
Cc1nc(-c2ccccc2)sc1CCNS(=O)(=O)c1ccc(Br)cc1	.	.	-14	-14%[46.1 µM]	28%
CNC(=O)/C(C#N)=C/c1c(N(Cc2ccccc2)Cc2ccccc2)nc2ccccn2c1=O	?	16µM*	-36	11µM*	-23%
CC(=O)Nc1c(C)nn(-c2ccccc2)c1N1CCC(C(=O)Nc2ccccc2F)CC1	.	.	6	-23%[46.1 µM]	0%
O=C(c1ccc(CS(=O)c2ccccc2Cl)o1)N1CCN(c2cccc(Cl)c2)CC1 (stereo not drawn)	.	.	-93*	?	-19%
O=C(Nc1ccc2oc(-c3cccnc3)nc2c1)c1ccc(-c2ccccc2)o1	.	.	-73*	?	35µM*
CCc1ccccc1NC(=O)CCn1cccn1	.	.	33	12%[46.1 µM]	-9%
CC(=O)Nc1ccc(C(=O)N2CCCCC2c2cc(C(=O)Nc3cccc(C#N)c3)no2)cc1 (stereo not drawn)	.	.	7	.	-12%
Nc1c2c(nc3sc4c(c13)CCCC4)CCCC2	?	?	-72*	26%[46.1 µM]	-3%
COc1ccc([C@H]2CC(=O)C=C(c3cccc(CO)c3)C2)cc1OC	-21%	.	17	.	?
O=C1c2ccccc2C(=O)c2c(O)ccc(O)c21	.	.	.	.	-20%
O=C(NCCSCc1ccc(Cl)cc1)C1CCN(S(=O)(=O)Cc2ccccc2)CC1	.	-6%[46.1 µM]	5	17%[46.1 µM]	-8%
SMILES	HCV inhibitor	MARV entry inh	HCMV antiviral	Lassa entry inh	FMDV antiviral
CC(C)(C)N(Cc1ccccc1)C(=O)CN1C(=O)NC2(CCCCCC2)C1=O	1%	.	-61*	.	-25%
COc1ccc(NC(=O)C2=CC(c3ccc(C)cc3)=NS(=O)(=O)N2C)cc1OC	?	.	-62*	.	?
COC(=O)c1cc(OC)nc2ccc(Br)cc12	11µM*	.	8	.	-16%
COc1cc(C2NC(=O)c3c(sc4c3CCN(C)C4)N2)cc(Br)c1OC(=O)c1ccc(C)cc1 (stereo not drawn)	.	.	-5	4%[46.1 µM]	-1%
Cc1nc(N2CCCCC2)sc1C(=O)c1cccc([N+](=O)[O-])c1	?	-7%[46.1 µM]	-73*	-23%	-13%
O=S(=O)(NCCc1csc(-c2cccnc2)n1)c1cc(F)ccc1F	-17%	8%	-61*	-17%	40%
Cc1ccc(-n2nc3c(=O)n(C(C)C(=O)NCCC4=CCCCC4)nc(C)c3c2C)cc1 (stereo not drawn)	10µM*	.	-61*	.	14µM*
CN(C)CCNc1cc(-c2ccncc2)nc2ccccc12	-2%	6.3µM*	34	-12%[46.1 µM]	6%
Nc1c(C(=O)NCCN2CCOCC2)c2nc3ccccc3nc2n1-c1ccccc1	?	-30%	-69*	?	-24%
COc1ccccc1-c1nnc(C2CCN(S(=O)(=O)c3ccccc3)CC2)o1	.	-1%[46.1 µM]	-12	9%[46.1 µM]	3%
CC1(c2ccccc2)NC(=O)N(CC(=O)N2CCc3ccccc32)C1=O (stereo not drawn)	.	.	-9	.	5%
Cc1c(NC(=O)c2cc(-n3cnnc3)ccc2Cl)cccc1-c1nc2ccccc2s1	?	?	9	1%	14%
COc1ccccc1CN1C(=O)C(C)ON=C1c1ccccc1F (stereo not drawn)	.	.	-80*	.	-19%
O=C(C#Cc1ccccc1)Nc1ccc(F)cc1	?	?	-102*	?	11%
COc1ccc2c(c1)NC(c1ccc(Cl)cc1)=NC(c1cccs1)=N2	.	5%[46.1 µM]	-5	7%[46.1 µM]	-7%
CCCCCCCCn1sccc1=O	?	.	-2	.	28µM*
Nc1nc(-c2ccccn2)nc(N)c1Cc1ccc(Cl)cc1Cl	3.5µM*	?	-93*	?	6%
Cc1cc(C(=O)Nc2cccc(S(=O)(=O)N3CCCC3)c2)c2ccccc2n1	?	.	-15	.	?
O=C1C=CC(O)(c2cc(=O)c3c(O)cc(O)cc3o2)C=C1	?	?	-96*	?	18µM*
COc1ccccc1NC(=O)Cn1c(C)cc(C)c(C#N)c1=O	.	.	13	-17%[46.1 µM]	-26%
COc1cc(/C=C/C(=O)OC2CC3CCC2(C)C3(C)C)ccc1O (stereo not drawn)	?	.	-103*	.	17%
CCN(CC)S(=O)(=O)c1ccc(N2CCN(c3ccccc3OC)CC2)c(N)c1	?	?	-80*	?	22µM*
CCOc1ccc(NS(=O)(=O)c2ccc(C(=O)N(C)C)s2)cc1	.	.	-9	-19%[46.1 µM]	-23%
CCN(CC)CCOC(=O)c1ccc(NC(=O)COc2cc(=O)n(CC)c3ccccc23)cc1	?	?	-101*	-1%	5%
COC(=O)c1c(NC(=O)c2ccco2)sc2c1CCC2	?	3%	44	9%	-7%
O=C(NCc1ccccc1)c1cc(-c2ccncc2)nc2ccccc12	-11%	?	32	-48%[46.1 µM]	-15%
O=C(NCCN1CCOCC1)c1cnn2c(-c3ccccc3)cc(-c3ccccc3)nc12	11µM*	-29%	10	-30%	-14%
O=C(CSc1nnc(-c2ccc(F)cc2)c2ccccc12)Nc1ccccc1Cl	-5%	16%	16	?	-3%
